gsp agonist: qHTS for Agonist of gsp, the Etiologic Mutation Responsible for Fibrous Dysplasia/McCune-Albright Syndrome: qHTS. gsp mutant cells, cAMP HTRF, 30 min. AID 624287, 2012. 340,000 compounds, 0.13% hits. Potency, µM (highest dose often 76.9 µM), inactives show at the top dose activation (cAMP increase), usual class: activators; active = well fitted activation curve with a large enough effect; inconclusive = small, poorly fitted or top-dose-only effect, or another doubt; inactive = no such curve, though single readings can be large or run the other way; cell line not stated here;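 also: phosphodiesterase inhibitor Ro 20-1724 added with compounds to block cAMP breakdown; potency is read from the fitted curve at half-maximal effect; nearly all actives have a fitted effect of over 60% in size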
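Cells in DMEM/10% FBS with G418 were pretreated with compounds in DMSO plus […] (300 uM stock) for 30 min at 37C. cAMP was measured by HTRF (cAMP-d2 plus anti-cAMP antibody-K) after 30 min at room temperature.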
RXFP1 agonist: qHTS Assay for Agonists of the Relaxin Receptor RXFP1 | Relaxin receptor 1 (Homo sapiens), Q9HBX9 | HEK293T-RXFP1 cAMP TR-FRET, 30 min; response scale: percent of porcine relaxin response, buffer zero | Potency, µM (top dose mostly 57.5 µM), for the others: at the highest dose activation, hits mostly activators | 370,000 compounds, 0.3% hits | AID 2676, 2010; also: potency is read from the fitted curve at half-maximal effect; % is scaled to controls: 0 for no effect and ±100 for the full control effect; nearly all actives have a fitted effect of over 60% in size
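Agonist response is measured as cAMP accumulation in an RXFP1-transfected HEK293T line under PDE4 inhibition. Values are scaled between buffer-only and 29 nM porcine relaxin, and EC50s come from standard Hill equation fits.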
gsp antagonist: qHTS for Antagonists of gsp, the Etiologic Mutation Responsible for Fibrous Dysplasia/McCune-Albright Syndrome: qHTS | Potency, µM (series often up to 76.9 µM), without a hit: at the top dose activity change, negative = inhibition, usual class: inhibitors | 340,000 compounds, 0.4% hits | gsp-mutant cells, cAMP HTRF, 30 min; calls by dose curve; cell line not stated here;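 also: intracellular cAMP measured with PDE inhibitor Ro 20-1724 present during compound exposure; potency is read from the fitted curve at half-maximal effect; % is scaled to controls: 0 for no effect and ±100 for the full control effect; nearly all actives have a fitted effect of over 65% in size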
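HTRF cAMP measurement after 30 min RT detection following 30 min, 37C compound treatment alongside […] (added as 300 uM solution) in G418-selected cells seeded at 2000/well and grown 16–24 h.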
p53 reactivator: qHTS assay for re-activators of p53 using a Luc reporter | H1299 p53-A138V BP100-luciferase reporter, luminescence, 24 h | Potency, µM (doses to about 92.2 µM), inactives show at the highest dose activity change, positive = activation, usual class: activators | 320,000 compounds, 0.063% hits | AID 504706, 2011; also: potency is read from the fitted curve at half-maximal effect; % of control where 0% means no effect; nearly all actives have a fitted effect of over 45% in size
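p53-null H1299 cells stably carrying temperature-sensitive p53-A138V and a BP100-luciferase reporter were pinned with compounds (4-point, 1:5 series) and held 24 hrs at 37 deg C. Luminescence was read 10 min after detection reagent.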
Tb PFK block: qHTS Assay to Find Inhibitors of T. brucei phosphofructokinase; T. brucei PFK, ADP-Glo luminescence; 330,000 compounds, 0.17% hits; ATP-dependent 6-phosphofructokinase (Trypanosoma brucei brucei), O15648; Potency, µM (series often up to 57.5 µM), inactives show top-dose activity, negative = inhibition, hits mostly inhibitors;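 also: potency is read from the fitted curve at half-maximal effect; 0% = uninhibited 1x PFK enzyme wells and -100% = no-enzyme wells; nearly all actives have a fitted effect of over 60% in size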
Target sequence (O15648 whole entry, looked up): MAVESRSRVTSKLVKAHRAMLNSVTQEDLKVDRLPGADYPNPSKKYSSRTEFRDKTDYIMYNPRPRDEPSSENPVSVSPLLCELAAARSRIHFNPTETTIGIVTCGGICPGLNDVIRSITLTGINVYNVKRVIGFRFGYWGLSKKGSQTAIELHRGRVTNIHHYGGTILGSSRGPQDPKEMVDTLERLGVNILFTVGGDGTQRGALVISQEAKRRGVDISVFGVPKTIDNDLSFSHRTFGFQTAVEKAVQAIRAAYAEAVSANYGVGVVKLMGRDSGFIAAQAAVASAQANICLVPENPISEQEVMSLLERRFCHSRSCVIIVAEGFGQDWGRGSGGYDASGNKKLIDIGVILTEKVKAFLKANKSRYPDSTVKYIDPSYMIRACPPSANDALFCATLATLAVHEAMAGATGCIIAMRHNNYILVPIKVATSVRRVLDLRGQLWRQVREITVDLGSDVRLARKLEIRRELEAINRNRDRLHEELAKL
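PFK 1.25 nM, F6P 0.5 mM, ATP 0.1 mM, 0.1 M TEA pH 8.0, 5 mM MgCl2, 0.01% Tween20, 0.1% BSA; 45 min RT. ADP-Glo readout. qHTS titration up to 57 uM; curves fitted, compounds curve-classed.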
RXFP1 antagonist: qHTS Assay for Antagonists of the Relaxin Receptor RXFP1 | Relaxin receptor 1 (Homo sapiens), Q9HBX9 | HEK293-RXFP1, relaxin-stimulated cAMP HTRF, 30 min; stronger effect = lower value | activity change, negative = inhibition, % at 57.5 µM | 350,000 compounds, 0.59% hits;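 active = activity change of -60% or lower, but not beyond a set lower limit; inconclusive = change between -60% and -40%, or beyond the set limit; inactive = change above -40%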; also: % is scaled to controls: 0 for no effect and ±100 for the full control effect
* marks the source's active call; other numbers are inactive results; ? = inconclusive; · = no result given; [ ] = dose if it differs, or a comment. This is a sample that favours compounds with a hit; in the whole collection about 1.1% have one here. Unless noted, calls follow the shape of the dose curve; as a rule, active = well fitted curve in the direction sought with a large enough effect; inconclusive = small, poorly fitted or top-dose-only effect, or another doubt; inactive = no such curve, though single readings can be large; an effect the other way counts as inactive or inconclusive.

SMILES	gsp agonist	RXFP1 agonist	gsp antagonist	p53 reactivator	Tb PFK block	RXFP1 antagonist
C[C@H]1C[C@H]2[C@@H]3CCC4=CC(=O)C=C[C@]4(C)[C@@]3(F)[C@@H](O)C[C@]2(C)[C@@]1(O)C(=O)CO	·	·	-8%	·	·	·
Cc1[nH]c(=S)c(C#N)c(C)c1C(=O)Nc1ccccc1	?	3%	10%	0%	-15%	-6
Cc1ccc(CNC(=O)c2ccc3c(=O)n(CCCN4CCCC4=O)c(=S)[nH]c3c2)cc1	?	2%	2%	-1%	1%	-1
COC(CNC(=O)c1cnn2c(C)c(Cc3ccccc3)c(C)nc12)OC	-8%[15.4 µM]	0%	-9%	3%	13%	5
O=C(COc1ccccc1F)Nc1nnc(-c2ccncc2)s1	11%	2%	-12%	1%	1%	15
COc1ccc(Nc2nc(N3CCCCC3)c3ccccc3n2)cc1	-6%	3%	-33%	1%	-2%	-66*
Cc1[nH]c(N=Nc2ccccc2)nc1N=Nc1ccccc1	3%[15.4 µM]	0%	-18%	?	2%	-94*
COc1ccc(OC)c(NC(=O)c2cccc(N3C(=O)C4C5CCC(C5)C4C3=O)c2)c1 (stereo unspecified)	-40%	-3%	?	-4%	-19%	1
O=C(/C=C/c1ccccc1Cl)c1ccccc(=O)c1O	-58%	5%	4%	-25%	-7%	-79*
CCN(CC)S(=O)(=O)c1ccc(OC)c(NC(=O)CSCc2c(C)noc2C)c1	18µM*	·	4%	0%	5%	14
Cc1cc(C)c(Cn2cnc(-c3ccc([N+](=O)[O-])cc3)c2)c(C)c1	-10%	0%	-16%	-3%	-2%	-20
COc1cccc(-c2nnc(-c3ccco3)o2)c1	11%[15.4 µM]	0%	-5%	40µM*	0%	-19
O=C1CCSC2(C(=O)N(Cc3ccc(F)cc3)c3ccccc32)N1c1cccc(F)c1 (stereo unspecified)	·	-1%	·	·	·	?
Cc1ccc(C(=O)NCC(=O)OCCOc2ccccc2Cl)cc1	-28%[15.4 µM]	0%	-1%	?	-1%	-84*
COc1ccc2c(c1)CCc1c(C(=O)N3CCOCC3)noc1-2	5%	-1%	-7%	13%	-2%	-12
CCOc1ccccc1NC(=O)N1CC(CC)Oc2ccccc21 (stereo unspecified)	·	-1%	·	·	·	-80*
O=C(NCc1ccc(F)cc1)c1cnc(N2CCCCC2)c2ccccc12	·	7%	·	·	·	-62*
O=C(NC(=S)N1CCN(c2ccc(Cl)cc2[N+](=O)[O-])CC1)c1ccco1	13%[15.4 µM]	-1%	-7%	-10%	-4%	-21
COc1ccc(N=C2O/C(=C/c3sc(=S)n(CC4CCCO4)c3O)N=C2C#N)cc1 (stereo unspecified)	13%	-1%	35µM*	21%	0%	-88*
N#C/C(=C\Nc1ccccc1O)c1nc2ccccc2o1	-6%	5%	50µM*	?	9%	?
COc1cc(OC)c(OC)cc1CNC(=O)c1cccc(S(=O)(=O)N2CCc3ccccc3C2)c1	26%	0%	?	-7%	-4%	-8
CCOC(=O)c1sc(NC(=O)c2ccc(Br)o2)cc1C	7%	-1%	-10%	20%	-1%	-63*
C[C@H](CO)N1C[C@H](C)[C@@H](CN(C)Cc2ccncc2)Oc2c(NC(=O)CCCCCC(=O)Nc3ccccc3N)cccc2C1=O	-136%	·	-15%	4%	-2%	·
O=C(COc1ccccc1O)Nc1ccc(Cl)cc1	18%	-3%	35µM*	-1%	-1%	5
O=C(N/N=C\c1ccncc1)c1ccccc1O	-11%[15.4 µM]	2%	4%	14%	-2%	-1
SMILES	gsp agonist	RXFP1 agonist	gsp antagonist	p53 reactivator	Tb PFK block	RXFP1 antagonist
O=C(CSc1nnc(C2CC2)n1C1CC1)c1ccc(F)cc1	?	-1%	9%	?	-8%	0
CCCC(=O)c1ccc(N2CCCCC2)c(F)c1	-18%	4%	6%	-1%	1%	-6
COc1ccc2c(c1)cc1c(=O)n(CC(=O)NC(C)CCc3ccccc3)nc(C)n12 (stereo unspecified)	12%	22%	-33%	11%	-7%	17
O=C(O)c1ccc(NC(=S)NC(=O)c2ccc(-c3ccccc3)cc2)cc1	-23%	1%	20µM*	17%	3%	?
Cc1noc(C)c1C(=O)OCC(=O)c1c(N)n(CC(C)C)c(=O)n(C)c1=O	32µM*	23%	20%	-3%	2%	0
CCOc1ccc(S(=O)(=O)NCc2ccc(Cl)cc2)c2cccnc12	-27%	2%	-10%	4%	-5%	20
Cc1ccc(-c2nn(-c3ccccc3)cc2/C=N/O)cc1	-4%	6%	11%	-9%	12%	-64*
CC(=O)c1ccc(NC(=O)CSc2nc(=O)n(Cc3ccccn3)c3c2CCC3)cc1	·	3%	·	·	·	·
Cc1ccc(C)c(NS(=O)(=O)c2ccc3c4c(cccc24)C(=O)N3)c1	·	0%	·	·	·	-79*
O=S(=O)(NC1CC1)c1ccc(S(=O)(=O)N2CCCc3ccccc32)cc1	17%	2%	-26%	4%	2%	11
O=C(CCNC(=O)N1CC(=O)Nc2ccccc21)NCc1cccc(Cl)c1	10%	0%	8%	8%	-8%	-92*
O=C1CSC(c2ccccc2F)N1c1ccccc1F (stereo unspecified)	?	0%	8%	1%	5%	-2

Compound activity: PubChem, National Center for Advancing Translational Sciences (NCATS)
